40 compounds from PubChem BioAssay can be followed below.

A number with no mark means an inactive call. Activity calls are given as the source filed them.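 The calls were made as follows: active = luciferase signal above three times the same-plate solvent-only control wells; inactive = the rest.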

The target in the assay is Mitogen-activated protein kinase 7 (Homo sapiens) (UniProt Q13164). Put plainly: Gal4-ERK5 driven luciferase induction – cell-based, HTS, primary screen (AID 1508626).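 Also: luciferase driven by Gal4-ERK5 fusion binding five Gal4 sites before minimal TATA.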 As to conditions: HeLa Gal4-ERK5 transactivation, 18 h, at 5 µM, active compounds read high.
Mitogen-activated protein kinase 7 (Homo sapiens), sequence (Q13164 whole entry, looked up, the tested form may be a part): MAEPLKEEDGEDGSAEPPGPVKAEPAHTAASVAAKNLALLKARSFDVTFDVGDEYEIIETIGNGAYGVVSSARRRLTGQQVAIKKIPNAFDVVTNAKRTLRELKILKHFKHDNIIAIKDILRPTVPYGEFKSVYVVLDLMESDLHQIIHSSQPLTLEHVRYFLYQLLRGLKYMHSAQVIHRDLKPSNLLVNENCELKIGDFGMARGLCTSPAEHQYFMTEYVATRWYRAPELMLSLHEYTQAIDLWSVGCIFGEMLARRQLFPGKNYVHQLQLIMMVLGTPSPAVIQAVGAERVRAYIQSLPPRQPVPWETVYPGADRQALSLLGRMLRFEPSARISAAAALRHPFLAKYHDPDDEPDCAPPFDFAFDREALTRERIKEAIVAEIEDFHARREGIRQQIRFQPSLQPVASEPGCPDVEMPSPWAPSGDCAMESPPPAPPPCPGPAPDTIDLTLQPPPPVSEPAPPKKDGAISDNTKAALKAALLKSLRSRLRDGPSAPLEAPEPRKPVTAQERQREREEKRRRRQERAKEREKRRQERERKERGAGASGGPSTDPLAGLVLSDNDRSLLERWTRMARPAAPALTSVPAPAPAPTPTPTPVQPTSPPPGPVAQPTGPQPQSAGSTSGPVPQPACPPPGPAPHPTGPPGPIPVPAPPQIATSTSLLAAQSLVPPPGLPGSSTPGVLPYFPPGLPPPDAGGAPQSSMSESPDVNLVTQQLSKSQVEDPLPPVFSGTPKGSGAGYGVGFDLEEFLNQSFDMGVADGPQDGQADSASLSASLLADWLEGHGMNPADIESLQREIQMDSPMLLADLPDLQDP
Turning to `CC(C)C1=CC2=CC[C@@H]3[C@](C)(CCC[C@@]3(C)C(=O)O)[C@H]2CC1`, the luciferase signal was 44 AU. The value for `COC(=O)c1c(C)cc(OC)cc1O` was 32 AU; that for `COc1cc(O)c2c(=O)cc(-c3ccc(OC)c(-c4c(O)cc(O)c5c(=O)cc(-c6ccc(O)cc6)oc45)c3)oc2c1` was 24 AU; that for `O=C1C=C(O)c2ccccc2C1=O` was 44 AU. The value for `CCC(=O)OC1[C@@H]2CC3=C4CC(=O)O[C@@H](c5ccoc5)[C@]4(C)CCC3[C@@](C)(C2=O)[C@@H](CC(=O)OC)C1(C)C` (stereo not given in full) was 20 AU. The figure for `COC(=O)CC[C@@H](C)[C@H]1CC[C@H]2[C@@H]3[C@H](O)C[C@@H]4C[C@H](O)CC[C@]4(C)[C@H]3C[C@H](O)[C@]12C` is 252 AU (active).

As to `CC1C2[C@]3(CC[C@H]1C)CCC1(C)[C@@]2(C=CC2[C@@]4(C)CCC(=O)C(C)(C)C4CC[C@]21C)OC3=O` (stereo not given in full), the luciferase signal is 100 AU. The figure for `CC1(C)[C@@H](O)CC[C@]2(C)[C@H]3C(=O)C=C4[C@H]5C[C@@](C)(C(=O)O)CC[C@]5(C)CC[C@@]4(C)[C@]3(C)CC[C@@H]12` is 24 AU; for `CC(C)[C@@H](C)/C=C/[C@@H](C)[C@H]1CC[C@H]2C3=CC=C4C[C@@H](O)CC[C@]4(C)[C@H]3CC[C@]12C` it is 96 AU. The value for `CC(=O)N1CCC[C@H]1C(=O)O` was 52 AU. Turning to `COc1ccc2c(c1)CC[C@@H]1[C@@H]2CC[C@]2(C)[C@@H](O)CC[C@@H]12`, the luciferase signal was 36 AU.

As for `O=C(O)c1cc(O)c2c(c1)C(=O)c1cc(O)cc(O)c1C2=O`, the luciferase signal was 76 AU. The value for `CCC(C)C(=O)OC1[C@@H]2CC3=C4CC(=O)O[C@@H](c5ccoc5)[C@]4(C)CCC3[C@@](C)(C2=O)[C@@H](CC(=O)OC)C1(C)C` (stereo not given in full) was 116 AU; that for `COc1cc(C)c(C(=O)Oc2cc(C)c(C(=O)O)c(O)c2C)c(O)c1C=O` was 120 AU. The value for `CC(=O)/C=C\[C@@H]1[C@@]2(C)CCCC(C)(C)C2CC[C@@]1(C)O` (stereo not given in full) was 348 AU (active); that for `C[C@@H]1CC[C@@]2(OC1)O[C@H]1C[C@H]3[C@@H]4CC[C@H]5C[C@@H](O)CC[C@]5(C)[C@H]4CC[C@]3(C)[C@H]1[C@@H]2C` was 36 AU; that for `COC(=O)[C@@H]1OC(=O)[C@H]2O[C@@]23[C@@]1(C)CCC1[C@@]2(C)CCC(=O)C(C)(C)C2C[C@@H](OC(C)=O)[C@]13C` (stereo not given in full) was 40 AU. The value for `CCOC(=O)c1c(C)cc(OC)cc1O` was 84 AU. Take `N[C@@H](CSCSC[C@H](N)C(=O)O)C(=O)O`: the luciferase signal was 300 AU. Consider `C=C1[C@@H]([C@@]2(C)C=CC(=O)C(C)(C)[C@@H]2CC(=O)OC)CC[C@@]2(C)C(c3ccoc3)OC(=O)[C@H]3O[C@]132` (stereo not given in full), for which the luciferase signal was 20 AU. The value for `CC(=O)O[C@H]1CC[C@@]2(C)[C@H](CC[C@@H]3[C@@H]2CC[C@]2(C)[C@@H]4[C@H](C[C@@H]32)O[C@]2(CC[C@@H](C)CO2)[C@H]4C)C1` was 44 AU; that for `CC(=O)O[C@]1(C)CC[C@@]23C[C@@H]1C(C)(C)[C@@H]2CC[C@H]3C` was 56 AU; that for `CC(=O)OC1C[C@@]2(C)[C@H](c3ccoc3)OC(=O)[C@H]3O[C@]32[C@@]2(C)C1[C@]1(C)C(C[C@H]2OC(C)=O)C(C)(C)[C@H](OC(C)=O)C[C@@H]1OC(C)=O` (stereo not given in full) was 24 AU. The value for `O=c1cc(-c2ccc(O)cc2)oc2cc(O[C@@H]3O[C@H](CO)[C@@H](O)[C@H](O)[C@H]3O)cc(O)c12` was 120 AU. The value for `O=C(O)CN(CC(=O)O)Cc1cc2c(cc1O)Oc1cc(O)c(CN(CC(=O)O)CC(=O)O)cc1C21OC(=O)c2ccccc21` was 140 AU; that for `CC(=O)O[C@H]1CC[C@@]2(C)C(=CC(=O)[C@H]3[C@@H]4CC[C@H]([C@H](C)CCCC(C)C)[C@@]4(C)CC[C@@H]32)C1` was 76 AU.

Regarding `C[C@@H]1O[C@@H](Oc2c(-c3ccc(O)c(O)c3)oc3cc(O)cc(O)c3c2=O)[C@H](O)[C@H](O)[C@H]1O`, the luciferase signal is 52 AU. The value for `C=C(C)CCCC(C)CCOC(C)=O` (stereo not given) was 68 AU; that for `CC1CCC(C(C)C)C(OC(=O)c2ccccc2)C1` (stereo not given) was 48 AU. The figure for `C[C@@H]1CC[C@H]2[C@](C)(CO)[C@@H](O)CC[C@]2(C)[C@@]12CC[C@@](CO)(CCO)O2` is 48 AU; for `C[C@H](CCC(=O)O)[C@H]1CC[C@H]2[C@@H]3[C@H](O)C[C@@H]4C[C@H](O)CC[C@]4(C)[C@H]3C[C@H](O)[C@]12C` it is 28 AU; for `COC(=O)[C@@H]1OC(=O)C2OC23[C@@]1(C)CCC1[C@]2(C)C(C[C@H](O)[C@]13C)C(C)(C)[C@H](OC(C)=O)C[C@@H]2OC(C)=O` (stereo not given in full) it is 24 AU. The figure for `O=C(Cc1ccccc1)NO` is 68 AU.

For the compound `OC[C@H]1O[C@@](CO)(O[C@H]2O[C@H](CO)[C@@H](O)[C@H](O)[C@H]2O)[C@@H](O[C@H]2O[C@H](CO)[C@@H](O)[C@H](O)[C@H]2O)[C@@H]1O`, the luciferase signal is 60 AU. The figure for `C=C1CCC2C(CC2(C)C)C(=C)CC/C1=N/O` (stereo not given) is 88 AU.

With `C=C1C(=O)OC2CC1C(OC(C)=O)C/C(C)=C/CC/C(C)=C\CCC2(C)O` (stereo not given), the luciferase signal was 16 AU.

On to `CC1(C)CC[C@]2(C(=O)O)CC[C@]3(C)C(=CC[C@@H]4[C@@]5(C)CC[C@H](O)[C@@](C)(CO)[C@@H]5CC[C@]43C)[C@@H]2C1`, for which the luciferase signal is 76 AU.

Regarding `CC(=O)CC(=O)CCC(=O)O`, the luciferase signal is 80 AU. Turning to `COC(=O)C[C@H]1C(C)(C)[C@H](OC(C)=O)[C@@H]2CC3=C4CC(=O)O[C@@H](c5ccoc5)[C@]4(C)CC[C@@H]3C1(C)C2=O`, the luciferase signal was 24 AU. The value for `COc1cccc(/C=C/C(=O)O)c1C(C)C` was 24 AU.
